Consider 50 compounds from ChEMBL document CHEMBL3988442, “University of Dundee, Small-Polar-MMV Screening Library” (2021).

SMILES strings stand for the structures.

Assay [1] has as its target T1, Aspartate--tRNA(Asp/Asn) ligase (Mycobacterium tuberculosis (strain ATCC 25618 / H37Rv)) (UniProt P9WFW3). Also: in the data most compounds retested in dose-response had high values.
T1 sequence (whole entry): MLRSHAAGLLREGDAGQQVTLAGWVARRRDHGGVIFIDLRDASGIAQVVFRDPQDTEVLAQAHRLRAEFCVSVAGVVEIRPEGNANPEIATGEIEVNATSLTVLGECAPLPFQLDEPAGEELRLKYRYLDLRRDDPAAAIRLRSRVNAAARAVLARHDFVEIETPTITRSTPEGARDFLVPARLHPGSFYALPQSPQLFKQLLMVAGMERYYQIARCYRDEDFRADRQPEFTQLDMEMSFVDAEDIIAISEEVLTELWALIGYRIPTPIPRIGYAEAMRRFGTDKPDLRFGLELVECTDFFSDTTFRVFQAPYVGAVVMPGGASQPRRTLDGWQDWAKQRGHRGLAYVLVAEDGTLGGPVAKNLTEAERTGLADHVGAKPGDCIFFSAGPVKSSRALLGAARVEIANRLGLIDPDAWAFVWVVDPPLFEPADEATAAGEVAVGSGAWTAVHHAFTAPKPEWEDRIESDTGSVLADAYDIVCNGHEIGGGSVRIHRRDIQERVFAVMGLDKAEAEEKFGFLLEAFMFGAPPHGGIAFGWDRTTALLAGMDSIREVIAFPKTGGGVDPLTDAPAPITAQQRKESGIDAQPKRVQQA
The assay can be described thus: Assay for Asp RNA synthetase-1 from Mycobacterium tuberculosis. The class given is functional. Also noted: scale not given: direction of the effect not stated beside the values. The conditions noted are these: 30 µM.

Assay [2] addresses Shiga toxin 2 (Escherichia coli O157:H7) (UniProt P09385+P09386). The assay can be described thus: E. coli 0.157:H7 Shiga Toxin SOP - stx2 screening assay. It is filed as functional. Also noted: scale not given: direction of the effect not stated beside the values. Particulars: 30 µM.

Take `COCCN(Cc1ccc(F)cc1Cl)C(=O)c1ccncc1`: the Percent Effect in assay [1] was -5.35%; in assay [2], 12%.
Regarding `CN(C)C(=O)N1CCN(Cc2noc(Cc3ccccc3)n2)CC1`, the results for the Percent Effect in assay [1] and in assay [2] were 0.542% and 8.78%, respectively.
For the compound `CCN(C1CCS(=O)(=O)C1)S(=O)(=O)c1cccc2cc(C)cnc12` (stereo not given), the Percent Effect in assay [1] is -1.66%; in assay [2], 30.4%.
Taken in the same sequence, the figures for `CC(C)c1nccn1-c1cccc(C2CCN(C)CC2)n1` were -1.47% and -33.7%.
As for `COC(=O)N1C[C@H]2CC[C@@H]1CN(Cc1cscn1)C2`, the figures for the Percent Effect in assay [1] and in assay [2] were -3.45% and 17.3%, respectively.
Taken in the same sequence, the figures for `COC(=O)N1CCCN(C(=O)NCc2ccc(Cl)s2)CC1` were 5.28% and -16.1%.
Taken in the same sequence, the figures for `OCCn1cc(CN2CCN(CCOc3ccccc3F)CC2)cn1` were -0.699% and 24.4%.
In the case of `O=C1CN(Cc2ccc(-c3ccccc3C(=O)O)cc2)CCN1`, the Percent Effect is 5.6% in assay [1] and 43.1% in assay [2].
Taken in the same sequence, the figures for `CN1CCOC(CNC(=O)CCCOc2ccccc2F)C1` (stereo not given) were -5.14% and -33.1%.
For `c1cnn(CC2CN(CCc3ccncc3)CCO2)c1` (stereo not given) the same measures were 2.1% and 17.1%.
As to `CNC(=O)c1ccc(C(=O)N2CCCC2c2cnn(C)c2)cn1` (stereo not given), the values for the Percent Effect in assay [1] and in assay [2] were -5.79% and -8.21%, respectively.
As to `Cc1ccc(NC2CCN(C(=O)c3ccc(Cl)o3)CC2)nn1`, the Percent Effect is 1.75% in assay [1] and 7.55% in assay [2].
For `CSCC(=O)N1C[C@H]2CC[C@@H]1CN(Cc1ccccc1)C2` the same measures were 4.28% and -4.7%.
Taken in the same sequence, the figures for `O=C(CC1CN(Cc2ccccc2)CCO1)NC1CCCC1` (stereo not given) were -3.53% and 1.42%.
For `Cc1cc2nc(SCC(=O)N3CCOCC3)n(CC(C)C)c(=O)c2[nH]1` the same measures were 11.7% and -10.1%.
In the case of `Cc1cc(C[C@@H]2COC[C@H]2NCc2ccccc2C(F)(F)F)on1`, the Percent Effect in assay [1] was 2.34%; in assay [2], -7.33%.
For `O=C(C1CCOCC1)N1CCC2(CC1)CC(Oc1ccccc1)CO2` (stereo not given) the same measures were -1.89% and 25.7%.
Taken in the same sequence, the figures for `CN(C)CC1CN(C(=O)NCc2ccccc2)Cc2nccn2C1` (stereo not given) were -0.114% and -2.62%.
Taken in the same sequence, the figures for `O=C([C@H]1C[C@H]2OCC[C@H]2N(C(=O)c2ccncc2)C1)N1CCCCO1` were -3.79% and -6.05%.
Consider `NC(=O)CCN1CCC(C(=O)c2cc(F)ccc2F)CC1`, for which the Percent Effect was 0.12% in assay [1] and -0.638% in assay [2].
Take `Cc1nc(C2CCCN(C(=O)c3cc(Cl)c[nH]3)C2)no1` (stereo not given): the Percent Effect is -3.91% in assay [1] and 0.906% in assay [2].
Taken in the same sequence, the figures for `Cn1ccnc1CN1CCN(CC(O)c2ccc(F)c(F)c2)CC1` (stereo not given) were 1.33% and -1.4%.
Taken in the same sequence, the figures for `CC(C)OCCN1CCN(C(=O)c2cccc(CC#N)c2)CC1` were 2.85% and -12.3%.
Taken in the same sequence, the figures for `Cc1nn(C)c(C)c1C1CCCN1Cc1nc(C2CC2)no1` (stereo not given) were -10.2% and -15.8%.
With `O=C(NCc1nncn1-c1ccccc1)C1CC(=O)N(CC2CC2)C1` (stereo not given), the Percent Effect in assay [1] was -2.56%; in assay [2], 23.5%.
For `COc1c(C2CCCN2CC(=O)Nc2cc(C)no2)c(C)nn1C` (stereo not given) the same measures were 2.74% and 12.9%.
For `Cc1nc(-c2nnc[nH]2)sc1C(=O)N(Cc1cccnc1)C1CC1` the same measures were -2.72% and 7.27%.
For `CCOCC(=O)N1C[C@@H](O)[C@H](N(C)Cc2ccc(OC)cc2)C1` the same measures were -0.849% and 14.7%.
As to `CCC(C)c1noc(C2CCN(C(=O)c3cccnc3)CC2)n1` (stereo not given), the Percent Effect in assay [1] was 17%; in assay [2], -27.8%.
Taken in the same sequence, the figures for `COc1cccc(F)c1C(=O)N1C[C@@H](CN(C)CCO)[C@@H](CO)C1` were -0.268% and -11.4%.
For `Cc1[nH]nc2ncc(C(=O)N3CCN(CC(C)C)CC3)cc12` the same measures were -2.36% and 33.6%.
As to `Cc1cccc(C(=O)N2C[C@@H]3CCN(c4cccnc4)C[C@@H]3C2)c1`, the results for the Percent Effect in assay [1] and in assay [2] were 3.96% and -5.99%, respectively.
Taken in the same sequence, the figures for `CC(NC(=O)NCCCn1ccnc1)c1ccc2c(c1)CCC(=O)N2` (stereo not given) were -3.85% and -22.9%.
In the case of `CC(=O)N1CCN(c2cc(-c3ccccc3)nc3c(C)c(C)nn23)CC1`, the Percent Effect in assay [1] is 2.46%; in assay [2], -33.1%.
For `CN(Cc1ccsc1)C(=O)Nc1ccc(S(C)(=O)=O)nc1` the same measures were -0.6% and -35.6%.
For `CCOCC(O)CN1CCN(C(=O)c2cc(F)ccc2C)CC1` (stereo not given), the Percent Effect in assay [1] is -0.759%; in assay [2], 9.83%.
For `Cc1cnn(CC2CCCN2CCc2nc3ccccc3c(=O)[nH]2)c1` (stereo not given) the same measures were -3.23% and 2.14%.
Taken in the same sequence, the figures for `CCNc1nc2c(s1)C(=O)CN(C(=O)NCCc1ccccc1)C2` were 2.72% and -10.6%.
For the compound `CN(C)C(=O)CN1CCC2(CCN(Cc3nccs3)CC2)C1=O`, the figures for the Percent Effect in assay [1] and in assay [2] were 7.45% and -16.7%, respectively.
Regarding `CCOCC1CN(C(=O)c2ccncc2)Cc2nn(C)cc21` (stereo not given), the values for the Percent Effect in assay [1] and in assay [2] were 4.25% and -22.5%, respectively.
For `N#Cc1cccnc1NCc1cccnc1N1CCC(C(N)=O)CC1` the same measures were 4.47% and -10.3%.
For `CCC(=O)Nc1nnc(CCOc2cccc(OC)c2)s1` the same measures were -4.27% and 5.93%.
For `O=C(NCc1cccnc1-n1cccn1)C1CC(=O)N(CC2CC2)C1` (stereo not given) the same measures were -2.05% and 10.1%.
Consider `Cc1nn(C)c2c(NCCCn3cccn3)ncnc12`, for which the Percent Effect in assay [1] was -6.88%; in assay [2] it was -37.5%.
For `CS(=O)(=O)CC(=O)N1C[C@H]2CCC[C@@]2(COCc2ccccn2)C1` the same measures were 4.11% and -6.39%.
Taken in the same sequence, the figures for `CC(NC(=O)NCC1(O)CCC1)c1ccc(OCC2CC2)c(F)c1` (stereo not given) were -6.14% and -4.99%.
As to `COc1ccc(CNC(=O)N(Cc2ccc(F)cc2F)C2CC2)cn1`, the Percent Effect is -9.17% in assay [1] and -13% in assay [2].
`NCCn1nc(C2CCN(C(=O)CC3CCCCC3)C2)c2nccnc21` (stereo not given): the Percent Effect is 1.37% in assay [1] and -31.7% in assay [2].
Taken in the same sequence, the figures for `CN(Cc1ccccc1)CC1(O)CCCN(CC(C)(C)C)C1=O` (stereo not given) were -7.46% and 17.9%.
For `CC(C)CN1CCN(C(=O)NCc2cccnc2-n2cccn2)CC1` the same measures were -1.98% and -22.5%.
